Source: PubChem (several laboratories)
A selection: hits, their analogues and other compounds. The true share with any hit is near 7.4%.
FXIa mix inh = inhibitors of human coagulation factor XIa, pooled mixtures; P03951; purified FXIa, fluorogenic substrate; inhibition, % at 5 µM; 62,000 tested, 0.19% active;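 also: each value is inhibition by a whole ten-compound pool holding the compound; 0% = enzyme with no mixture and 100% = wells lacking enzyme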
D1 mod = allosteric modulators of human D1 dopamine receptor; HEK293 D1, CRE-luciferase, dopamine EC30 potentiation; actives deviate in either direction; B-score at 10 µM; 58,000 tested, 5.9% active; P21728;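 active = luminescence count or its row- and column-corrected plate score outside the 99.7% band of the plate's sample wells, on either side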
M1 antag = antagonists of rat M1 muscarinic receptor; 64,000 tested, 3.4% active; P08482; CHO-M1 cells, Fluo-4 calcium, ACh EC80 antagonist mode; stronger effect = lower value; AID 628; B-score at 10 µM;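 active = calcium fluorescence response, raw or row-and-column corrected B-score, differing from the plate sample mean either way at a set confidence level, mostly lower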
FXIIa mix inh = factor XIIa (human) inhibition, mixture screen; purified FXIIa, fluorogenic substrate, pooled mixtures; inhibition, % at 5 µM; 62,000 tested, 0.2% active;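 also: 0% = enzyme without compound and 100% = no enzyme blank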
M1 agonist = agonists of M1 muscarinic receptor; 64,000 tested, 3% active; CHO-M1 cells, Fluo-4 calcium fluorescence, agonist mode; stronger effect = higher value; B-score at 10 µM;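 active = fluorescence rise, raw or as B-score row- and column-corrected plate score, outside the 99.7% band of its plate's samples, either direction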
hDAT+cocaine = changed human dopamine transporter uptake under cocaine IC80; B-score at 10 µM; 110,000 tested, 1.3% active; LLC-PK1 hDAT cells, [14C]-dopamine uptake with cocaine IC80; actives deviate in either direction; Q01959;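 active = Z score or B-score, a plate-position-corrected score, falls beyond the plate's 99.7% confidence bounds, in either direction; inactive = both scores lie inside the 99.7% bounds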;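 also: scored against the spread of the other compound wells on the same plate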
D1 mod confirm = D1 receptor (human) allosteric modulation, confirmed | shares compounds with D1 mod | HEK293 D1 CRE-luciferase, dopamine EC30 potentiation; stronger effect = higher value | luminescence at 10 µM | 2,200 tested, 88% active | AID 642;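 active = luminescence in either of two replicates above the same-plate mean plus 3 SD of the low-dose dopamine control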
D1 no dopamine = activates D1 CRE-luciferase signal without dopamine present | shares compounds with D1 mod | HEK293 D1 CRE-luciferase, luminescence, no dopamine; stronger effect = higher value | luminescence at 10 µM | 1,900 tested, 0.8% active | AID 646; in the data active = luminescence above about 3900
Isoprot counter = counter-screen for D1 modulators: isoproterenol response in HEK293 cells. shares compounds with D1 mod. HEK293 D1 CRE-luciferase, isoproterenol EC30 counter-screen. calls only at 10 µM. 2,200 tested, 63% active;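 active = luminescence in either replicate above plate mean of wells with a partly effective reference agonist dose plus 3 SD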;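 also: isoproterenol raises cAMP through native beta-adrenoceptor Gs so signal bypasses D1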
Active calls of the source: *. Rule as the data show it, unless noted: active = inhibition above about 20% (passing the limit was not always enough); inactive = the rest.

CCOC(=O)c1c(C)n(Cc2ccccc2)c2ccc(OCC(O)CN3C(=O)CNC3=O)cc12 (stereo not drawn) was read as FXIa mix inh 4.5, D1 mod 10.1*, M1 antag 0.0103, FXIIa mix inh 7.1, M1 agonist 0.793, hDAT+cocaine 1.75, D1 mod confirm 22384*, D1 no dopamine 1552 and Isoprot counter active.
`CC1(C)Cc2c(sc3c2C(=O)NC(c2cccnc2)N3)CO1` (stereo not drawn) gave FXIa mix inh -2.7, D1 mod -0.539, M1 antag -0.0224, FXIIa mix inh -23.0, M1 agonist -0.491 and hDAT+cocaine 1.16.
For Cc1ccc(CN2CC3CC(C2)c2cccc(=O)n2C3)cc1 (stereo not drawn) the results were D1 mod 3.33*, M1 antag -0.00769, M1 agonist -0.897, hDAT+cocaine 0.376, D1 mod confirm 7636, D1 no dopamine 1800 and Isoprot counter inactive.
For CCOC(=O)c1c(C)n(Cc2ccc3c(c2)OCO3)c2ccc(O)cc12 the results were hDAT+cocaine 0.46.
CCOc1cc(-c2nc3c(C)cccn3c2NCC2CCCO2)ccc1O (stereo not drawn) was read as FXIa mix inh 2.7, D1 mod -0.0783, M1 antag -0.733, FXIIa mix inh -10.5, M1 agonist 0.913 and hDAT+cocaine 1.1.
